# Only some compounds are listed: those with a hit (about 3.6% of all), similar ones and a draw of the others.
# BoNT-A LC inh2 – BoNT/A light chain protease inhibitors, primary screen, biochemical, flow cytometry, MLPCN library. inhibition, % at 10 µM. Botulinum neurotoxin type A light chain protease (Clostridium botulinum A str. ATCC 3502). 360,000 compounds, 0.17% hits. multiplex microsphere protease substrate cleavage. AID 588499, 2011; also: plate controls were buffer without enzyme for full effect and enzyme alone for no effect
# Bead autofluor – compound fluorescence in toxin protease inhibitor counterscreen; AID 624483; fluorescence intensity (concentration not given with the values); 360,000 compounds, 3.1% hits; compound autofluorescence counterscreen, microsphere flow cytometry; stronger effect = higher value; in the data active = fluorescence intensity above about 16000; inconclusive = no clear call, values can overlap the other calls
# BoNT F protease – BoNT/F light chain protease inhibitors, primary screen, biochemical, flow cytometry, MLPCN library | Botulinum neurotoxin type F light chain protease (Clostridium botulinum) | Multiplex microsphere protease cleavage assay | inhibition, % at 10 µM | 360,000 compounds, 0.22% hits | AID 588497, 2011; in the data active = inhibition above about 35%, passing the limit was not always enough; inconclusive = no clear call, values can overlap the other calls; also: plate controls were buffer without enzyme for full effect and enzyme alone for no effect
# MazEF act – activators of E. coli MazEF toxin-antitoxin RNase, primary screen, biochemical, fluorescence, uHTS. Endoribonuclease toxin MazF (Escherichia coli (strain K12)), P0AE70. FAM/BHQ RNA-DNA oligo cleavage fluorescence, 5 h. activation, % at 20 µM. 350,000 compounds, 0.32% hits; in the data active = activation above about 50%
# Target sequence (P0AE70 whole entry, looked up): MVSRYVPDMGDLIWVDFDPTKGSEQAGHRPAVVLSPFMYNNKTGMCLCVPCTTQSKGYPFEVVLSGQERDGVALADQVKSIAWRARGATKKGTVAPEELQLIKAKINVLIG
# Anthrax LF prot – Bacillus anthracis LF protease inhibitors, primary screen, biochemical, multiplex microsphere, MLPCN library; 360,000 compounds, 0.12% hits; inhibition, % at 10 µM; Lethal factor (Bacillus anthracis), P15917; AID 588501, 2011; multiplex microsphere protease cleavage assay; also: plate controls were buffer without enzyme for full effect and enzyme alone for no effect
# An asterisk follows results filed as active; i = inactive; ? = inconclusive; / = not tested or not shown. Rule as the data show it, unless noted: active = inhibition above about 30%; inconclusive = no clear call, values can overlap the other calls; inactive = below that.
SMILES,BoNT-A LC inh2,Bead autofluor,BoNT F protease,MazEF act,Anthrax LF prot
CCCCOC(=O)CSc1n[nH]c(=O)[nH]c1=O,0,23897*,-2,5,1
CC(C)C1Oc2ccccc2N(CC(=O)NCCCN2C(C)CCCC2C)C1=O (stereo not given),0,23299*,2,0,2
c1ccc(Cn2c[n+](Cc3ccccc3)c3ccccc32)cc1,-1,6364,-3,7,-2
CC1=C(C(=O)N(C)C)CC(CC(=O)NCCCN(C)C)C(=O)N1Cc1ccc(F)cc1 (stereo not given),-1,5525,-1,/,1
CCCc1cc(C(N)=O)c(NC(=O)c2ccco2)s1,-2,16987*,-4,17,-1
CCSc1nnc(NC(=O)c2cc(C)on2)s1,-2,11082,-11,11,-2
CC(=O)NCCCc1nc2ccccc2n1Cc1ccccc1C,?,24006*,-2,8,0
Cc1ccc(NC(=O)NCCCN2CCCC2=O)cc1,2,22287*,1,-1,-2
O=C(Nc1cccnc1)c1ccccc1-c1nc(-c2ccccc2F)no1,3,21936*,4,-7,-8
CN(/N=C/c1ccncc1)c1cnn(-c2ccc(F)c(Cl)c2)c(=O)c1Cl,-3,20433*,-3,6,-2
Cc1cc(NC(=O)CSc2nnc(-c3cccnc3)n2Cc2ccccc2)no1,-2,3939,2,3,-3
COCCCNC(=O)c1cccn2c(=O)c3cc4ccccc4cc3nc12,?,24282*,3,-5,8
COc1ccc(-c2nnc3sc(-c4cccs4)nn23)cc1OC,0,3341,-4,20,0
CCOC(=O)/C(=C/C=C1\Sc2cc(OCC)c(OCC)cc2N1CC)C(C)=O,13,23889*,44*,i,20
CCOC(=O)c1cc(CC)sc1NC(=O)COC,2,18881*,2,-7,0
Cn1c(=O)c2ncn(CC(=O)NCCOc3ccccc3)c2n(C)c1=O,-1,10311,3,-2,-4
CCOc1ccc(C(=O)N2CCCC2)cc1,0,9070,1,5,-3
CC(C)(C)c1csc(N(CCC#N)CCC#N)n1,0,16153*,1,2,-5
CC1CCN(S(=O)(=O)c2cc(Cl)ccc2Br)CC1,0,12013,-4,-14,0
O=[N+]([O-])c1ccc(NN=Cc2cccc(O)c2)nc1,-1,4738,-3,11,0
Cc1n[nH]c(C)c1N1C(=O)c2cccc3c(N4CCCCCC4)ccc(c23)C1=O,16,20898*,33,670*,-6
O=C(CCCCCn1c(SCC(=O)c2ccccc2)nc2ccccc2c1=O)NCc1ccco1,0,16253*,-1,-9,-3
COc1ccc(-c2cn[nH]c2N)cc1,0,3390,4,-1,-4
CC(C)NC(=O)c1sc2nc(-c3cccs3)cc(-c3cccs3)c2c1N,/,/,/,-17,/
O=C(Nc1nc2ccsc2c(=O)s1)C1CCC1,0,5763,6,-8,6
SMILES,BoNT-A LC inh2,Bead autofluor,BoNT F protease,MazEF act,Anthrax LF prot
C=CCOC(=O)C1=C(C)NC(C)=C(C(=O)OCC=C)C1c1cn(-c2ccccc2)nc1-c1ccco1,-1,2618,-8,-4,-1
COc1cc(C=O)ccc1OCc1c(C)noc1C,-3,21666*,-4,2,-4
COc1cc(C)c(Cl)cc1S(=O)(=O)NCCCN1CCOCC1,2,10691,5,-5,0
CCC(C)NC(=O)Nc1ccc2c(c1)N(C)C(=O)c1ccccc1S2 (stereo not given),0,16200*,1,4,-1
Cc1ccc(N2CC(C(=O)NCCCn3ccnc3)CC2=O)cc1 (stereo not given),-2,16950*,-3,-8,0
CCC(CC)c1nnc(NC(=O)CN2C(=O)NC3(CCCC3)C2=O)s1,1,5316,3,-7,1
CCOC(=O)c1c(NC(=S)Nc2ccc(Cl)cc2)sc2c1CCN(C)C2,46*,15220,11,171*,34*
CCOC(=O)c1c(-c2ccccc2)oc2ccc(O)c(CN3CCCC3)c12,-2,17165*,-7,12,-4
C=CCn1c(C)nnc1SCC(=O)Nc1ccccc1C(=O)NC1CC1,2,?,1,-2,-4
NC(=O)c1ccccc1NC(=O)Nc1cccc(Cl)c1,-1,20064*,-6,-5,1
COc1ccc(C(=O)c2[nH]c(N)c(C(=O)NCCc3c[nH]c4ccccc34)c2-c2ccc(C(F)(F)F)cc2)cc1,-1,6362,-13,/,-5
CN(Cc1ccccc1)S(=O)(=O)c1ccc(N2CCCC2=O)cc1,0,8494,2,7,3
Cc1cc2c3c(c1C)C1(C(=O)N3C(C)(C)CC2C)C(C#N)=C(N)Oc2n[nH]c(C)c21 (stereo not given),0,8183,-1,-5,2
CCOC(=O)N1CCN(C(=O)/C(=C/c2ccccc2OC)NC(=O)c2ccccc2)CC1,?,16214*,-2,0,-3
Cc1ccc(NC(=O)Cn2c([N+](=O)[O-])cnc2C)cc1,0,4234,-3,2,-4
O=C(COC(=O)C1CC2C=CC1C2)Nc1ccc2c(c1)OC(F)(F)O2 (stereo not given),0,16493*,1,3,-1
COc1ccccc1CCNC(=O)Cc1cccs1,-1,3650,-5,-5,0
COc1ccccc1C(=O)NC(CCSC)C(=O)NCC(c1cccs1)N(C)C (stereo not given),2,6332,2,8,-2
CCN1/C(=N\N)c2cccc3cccc1c23,39*,3325,-55,9,-10
COc1ccc(CC(=O)NCc2ccccc2)cc1S(=O)(=O)N1CCOCC1,0,8566,-3,2,4
O=C1CC(c2cccc(Cl)c2)C(n2cncn2)C(=O)C1C1NCCc2ccccc21 (stereo not given),0,4641,5,2,1
Nc1c(S(=O)(=O)c2cc(Cl)ccc2Cl)c2nc3ccccc3nc2n1CCN1CCOCC1,?,24321*,2,-3,-1
CCOC(=O)c1c(NC(=S)Nc2ccccc2)sc2c1CCCCC2,2,10509,-5,-2,2
COC1=C/C(=C/c2c(N)n3cc(C)sc3nc2=O)C=CC1=O,6,4949,22,-49,14
COc1ccc(CN2C(=O)c3cccnc3C2Nc2ccc(OC)c(Cl)c2)cc1 (stereo not given),?,22056*,2,9,0
CCOC(=O)c1c(CN2CCCCC2)n(C)c2cc(Br)c(OC)cc12,0,4049,-10,1,0
